Shown is part of a subset that was picked to be rich in hits.
Dicer processing: inhibitors of Dicer pre-microRNA processing, primary screen, biochemical, cat-ELCCA, chemiluminescence; Endoribonuclease Dicer (Homo sapiens), Q9UPY3; hit rate 6% among 47,000; z-score at 25 µM; cat-ELCCA pre-miR-21 Dicer processing; stronger effect = higher value; in the data active = z-score above about 3, passing the limit was not always enough;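 also: higher signal means more uncleaved substrate so more Dicer inhibition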
Target sequence (Q9UPY3 whole entry, looked up): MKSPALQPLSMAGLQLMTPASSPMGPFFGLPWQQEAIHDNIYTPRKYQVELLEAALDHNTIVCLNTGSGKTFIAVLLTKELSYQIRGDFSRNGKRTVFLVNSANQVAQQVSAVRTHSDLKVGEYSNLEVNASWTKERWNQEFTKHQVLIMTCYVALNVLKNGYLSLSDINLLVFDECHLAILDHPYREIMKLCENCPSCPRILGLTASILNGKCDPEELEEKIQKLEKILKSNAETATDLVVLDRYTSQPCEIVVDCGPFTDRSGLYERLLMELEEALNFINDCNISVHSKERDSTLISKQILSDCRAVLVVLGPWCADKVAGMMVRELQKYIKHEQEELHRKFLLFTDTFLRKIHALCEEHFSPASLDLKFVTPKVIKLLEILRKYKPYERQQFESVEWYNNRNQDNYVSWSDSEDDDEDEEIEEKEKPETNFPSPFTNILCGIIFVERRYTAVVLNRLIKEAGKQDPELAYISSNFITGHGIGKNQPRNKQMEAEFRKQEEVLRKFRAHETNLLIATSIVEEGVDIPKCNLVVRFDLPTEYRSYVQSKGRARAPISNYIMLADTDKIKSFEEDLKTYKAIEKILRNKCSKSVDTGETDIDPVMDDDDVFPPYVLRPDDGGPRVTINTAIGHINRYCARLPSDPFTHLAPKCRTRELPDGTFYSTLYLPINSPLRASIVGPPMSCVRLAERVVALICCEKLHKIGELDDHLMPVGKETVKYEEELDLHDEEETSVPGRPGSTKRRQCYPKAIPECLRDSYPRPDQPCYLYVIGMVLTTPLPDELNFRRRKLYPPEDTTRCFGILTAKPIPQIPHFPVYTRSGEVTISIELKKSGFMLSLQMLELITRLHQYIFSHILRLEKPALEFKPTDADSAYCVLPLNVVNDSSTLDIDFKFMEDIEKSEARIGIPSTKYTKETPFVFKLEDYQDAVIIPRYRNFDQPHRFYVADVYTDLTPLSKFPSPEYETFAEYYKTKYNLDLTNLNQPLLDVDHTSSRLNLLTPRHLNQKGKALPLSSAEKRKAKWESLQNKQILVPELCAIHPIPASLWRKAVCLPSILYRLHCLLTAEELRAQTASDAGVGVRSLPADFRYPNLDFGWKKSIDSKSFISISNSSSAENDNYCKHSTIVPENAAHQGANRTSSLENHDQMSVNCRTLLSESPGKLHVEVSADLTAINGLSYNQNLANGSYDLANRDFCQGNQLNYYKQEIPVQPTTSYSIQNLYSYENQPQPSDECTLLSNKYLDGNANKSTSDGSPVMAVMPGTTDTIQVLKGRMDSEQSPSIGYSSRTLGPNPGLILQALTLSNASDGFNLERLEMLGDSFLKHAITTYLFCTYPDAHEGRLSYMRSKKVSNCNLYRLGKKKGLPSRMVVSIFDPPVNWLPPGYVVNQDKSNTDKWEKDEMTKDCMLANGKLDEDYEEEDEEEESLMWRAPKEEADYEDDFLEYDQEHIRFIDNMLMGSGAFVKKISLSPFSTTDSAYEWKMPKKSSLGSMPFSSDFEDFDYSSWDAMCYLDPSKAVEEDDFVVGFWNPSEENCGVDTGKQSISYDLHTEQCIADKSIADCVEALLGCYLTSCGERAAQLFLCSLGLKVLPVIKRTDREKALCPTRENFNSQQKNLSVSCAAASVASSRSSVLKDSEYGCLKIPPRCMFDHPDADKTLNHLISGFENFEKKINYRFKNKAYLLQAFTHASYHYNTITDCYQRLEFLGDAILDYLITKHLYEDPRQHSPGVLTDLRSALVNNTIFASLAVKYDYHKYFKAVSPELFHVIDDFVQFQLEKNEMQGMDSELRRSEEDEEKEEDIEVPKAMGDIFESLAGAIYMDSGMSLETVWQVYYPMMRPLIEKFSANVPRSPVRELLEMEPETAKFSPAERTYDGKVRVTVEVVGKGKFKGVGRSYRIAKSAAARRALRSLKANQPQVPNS
A number is an active result; 0 = inactive.

SMILES	Dicer processing
CCCC1=C(C(=O)OCC)C(c2ccc(O)cc2)n2c(nc3ccccc32)N1 (stereo not drawn)	3.6
O=S(=O)(Nc1ccc(Oc2ccc(NS(=O)(=O)c3cccs3)cc2)cc1)c1cccs1	3.62
CCCNC(=O)NNC(=O)C(C)n1nnc(-c2cc(C(F)(F)F)cc(C(F)(F)F)c2)n1 (stereo not drawn)	0
CCCc1c(C)c(C#N)c2nc3ccccc3n2c1NCCCn1ccnc1	0
CN=C(NN)Nc1cc(C)c(C)cc1C	0
CC(=O)n1c(-c2ccc(C)cc2)cc(-c2ccc(C)cc2)c(C#N)c1=O	3.4
CC(=O)[C@@]1(O)C(C)CC2C3CC[C@H]4CC(O)CCC4(C)C3[C@H](O)CC21C (stereo partly drawn)	0
COC(=O)/C(C#N)=C/c1cccn1CCCn1ccnc1	0
O=C1CC(SCc2ccc(Cl)cc2)C(=O)N1c1ccccc1 (stereo not drawn)	0
CCOC(=O)N/N=C(\C)c1ccccc1O	0
O=C(O)c1cn(CCOc2ccc(Cl)cc2)c2ccccc12	0
CC1=C(C(=O)Nc2cccc(C)n2)C(c2ccsc2)C2=C(CC(C)(C)CC2=O)N1 (stereo not drawn)	0
O=C1OC(C(=O)Nc2cccc(Cl)c2)Cc2ccccc21 (stereo not drawn)	0
COc1cccc(C2C3=C(CC(C)(C)CC3=O)Nc3ccc4ccccc4c32)c1 (stereo not drawn)	0
O=C(c1ccccc1)n1ccc(-c2cccs2)n1	0
O=C(O)c1cccc2cccc(S(=O)c3ccccc3CO)c12 (stereo not drawn)	0
Cc1c(Cc2ccc(Cl)cc2)c(NCCCn2ccnc2)n2c(nc3ccccc32)c1C#N	4.36
COc1ccc(C(=O)CC(=O)c2ccc(C(C)(C)C)cc2)cc1	0
CCc1ccc(S(=O)(=O)N2CCN(Cc3ccc4c(c3)OCO4)CC2)cc1	0
C=CCSc1nnc2c3ccccc3n(CC=C)c2n1	3.24
Nc1ncc(C(=O)Nc2ccc(F)cc2F)c(C(F)(F)F)n1	0
COc1ccc(Nc2cc(C)nc3ccc(OC)cc23)cc1	0
COc1ccc(NC(C)=O)c(N=Cc2cc(OC)c(OC)c(OC)c2)c1	0
C[C@H](CCC(=O)O)C1CC[C@H]2C3CCC4C[C@H](O)CCC4(C)C3C[C@H](O)C12C (stereo partly drawn)	0
Cc1ccc(N2OC3C(=O)NC(=O)C3C2c2ccc(Cl)cc2)cc1 (stereo not drawn)	0
SMILES	Dicer processing
O=c1oc(/C=C/c2ccccc2)nc2sc3c(c12)CCC3	4.85
O=C1NC(=S)N/C1=C/c1cccs1	4.1
CCOCCOC(=O)C1=C(C)NC2=C(C(=O)CC(c3ccc(Cl)cc3)C2)C1c1ccc(F)cc1 (stereo not drawn)	4.2
CCC(C)OC(=O)COc1ccc2c(=O)c(-c3ccc(OC)c(OC)c3)c(C(F)(F)F)oc2c1 (stereo not drawn)	0
Cc1onc(-c2ccccc2)c1CNS(=O)(=O)c1cc2ccccc2s1	0
C1=Cn2nc(/C=C/c3c[nH]c4ccccc34)nc2-c2ccccc2O1	4.2
COc1cc(CO)c(C2(C(=O)O)CCCC2)cc1OC	0
Cc1nn(-c2ccccc2)c2nc(-c3ccco3)cc(C(F)(F)F)c12	0
CC(C)c1ccc(C(=O)CC2(O)C(=O)Nc3ccc(Cl)cc32)cc1 (stereo not drawn)	0
COc1ccccc1C1C(C(=O)OCC2CCCO2)=C(C)NC2=C1C(=O)CC(C)(C)C2 (stereo not drawn)	0
O=c1[nH]c2nc3ccccc3n2c(O)c1Cc1ccccc1	0
CC(C)(C)c1cc(C(C)(C)C)n(-c2ccc(C(=O)O)cc2)n1	0
CCOC(=O)c1nn(-c2ccccc2)c(=O)c2c(N)c(C#N)c(-c3ccccc3)cc12	0
CC(C)N(Cc1ccc(N(C)C)cc1)S(=O)(=O)c1cc(Cl)c(Cl)cc1Cl	0
CCCS(=O)(=O)c1c(S(=O)(=O)CCC)c2ccccn2c1C(=O)OC	0
CN(C)S(=O)(=O)N(CC(=O)Nc1ccc2c(c1)OCCO2)c1ccccc1	0
O=C(O)c1cc(-c2cccnc2)nc2ccccc12	0
NC(N)=NC(N)=Nc1ccc(F)cc1F	0
COc1ccc(OC)c(C2C(C(=O)OC3CCCCC3)=C(C)NC3=C2C(=O)CCC3)c1 (stereo not drawn)	0
Cc1ccc(/C=N/Nc2ncnc3sccc23)cc1	0
Cc1nc(-c2cccs2)sc1C(=O)NNC(=O)Nc1ccccc1	0
COc1ccc(C2C3C(=O)N(c4ccccc4)C(=O)C3ON2c2ccccc2)cc1 (stereo not drawn)	0
Cc1cc2ncc(-c3ccnc(=S)[nH]3)c(C)n2n1	0
Cc1nn(C(=O)c2cccc(Cl)c2)c(C)c1Br	0
Cc1c([N+](=O)[O-])c(/C=C/N(C)C)nn1C	0
SMILES	Dicer processing
S=C(NN=C1CCCC1)NC1CC2C=CC1C2 (stereo not drawn)	0
Cc1cc(C)nc(NS(=O)(=O)c2ccc(Nc3nc(-c4c(C)nc5ncccn45)cs3)cc2)n1	0
COc1ccc(-c2cc(C(F)(F)F)n3nc(C(N)=O)c(Br)c3n2)cc1	0
Cc1ccc(C)c(C2Nc3ccccc3NC3=C2C(=O)CC(c2cccs2)C3)c1 (stereo not drawn)	3.37
c1ccc(CN2CCCN(Cc3ccccc3)C2c2ccco2)cc1	0
Cc1ccc(Nc2nc(-c3ccc(O)c(O)c3)cs2)nc1	0
Cc1oc(-c2ccc(Cl)cc2)cc1C(=O)/C(C#N)=C/Nc1ccc(Cl)cc1	0
CN1CCc2c(sc3c2C(=O)NC(c2ccc(F)cc2)N3)C1 (stereo not drawn)	0
COC(=O)c1ccc(CN2CCOCC2)o1	0
COc1ccc(-n2cnc3ccccc3c2=O)cc1	0
CCOC(=O)c1c(C)oc(-c2ccc(Cl)cc2)c1S(=O)(=O)Nc1ccccc1	0
Cc1ccc(-c2csc3nc(-c4cccs4)oc(=O)c23)cc1	5.4
c1cc2c3c(cccc3c1)-c1nc3ccccc3nc1-2	0
Cc1ccc(-c2n[nH]c(=S)c3ccccc23)cc1S(=O)(=O)N1CCN(C)CC1	0
CC1CCN(C(=O)Cn2nnc3sc4c(c3c2=O)CCC(C)C4)CC1 (stereo not drawn)	3
CCCCn1c(Oc2ccc(F)cc2)nc2c1c(=O)n(C)c(=O)n2C	0
CN1C(=O)C2(/C(=C(/O)c3ccc(Cl)cc3)C(=O)C(=O)N2CCCN2CCOCC2)c2ccccc21 (stereo not drawn)	0
CCC(=O)c1cc2c(cc1N)OCCO2	0
O=C1c2cccc3cccc(c23)C(=O)N1c1cccc(Cl)c1	0
Cn1c2c(c3ccccc31)/C(=N/OC(=O)c1ccc(C(C)(C)C)cc1)CCC2	0
CC(C)(C)c1cc(C(=O)Oc2cncc(Cl)c2)cc(C(=O)Oc2cncc(Cl)c2)c1	36
CCn1c[n+](CC(O)COc2ccccc2OC)c2ccccc21 (stereo not drawn)	7.7
Cc1c(C)c(C)c(CSC2=NCCC2)c(C)c1C	0
O=C(Nc1sc2c(c1C(=O)Nc1ccccc1)CCCC2)c1ccco1	3.2
ONC=Nc1ccccc1Sc1nc2c(Cl)cc(Cl)cc2s1	0
SMILES	Dicer processing
O=C(OCCN1CCOCC1)C1c2ccccc2Oc2ccccc21	0
Cc1cc(C)n(CC(O)Cn2c(C)c(C)c3ccccc32)n1 (stereo not drawn)	0
O=C(O)c1ccc2nc(CCc3ccccc3)[nH]c2c1	0
N#CC1=C(N)Oc2c(sc3ccccc23)C1c1cccs1 (stereo not drawn)	0
CCOC(=O)/C(C#N)=C/Nc1cc(C)c(OS(=O)(=O)c2cc(Cl)cc(Cl)c2)c(Cl)c1	0
CCOc1ccc(N2C(=O)CC(Nc3ccc(N4CCOCC4)cc3)C2=O)cc1 (stereo not drawn)	0
COc1ccc(OCCC(=O)N/N=C/C=C/c2ccccc2)cc1	0
COC(=O)c1ccc2c3c(onc13)-c1ccccc1C2=O	0
O=C(CSc1nc2ccccc2o1)N1CCN(S(=O)(=O)c2ccccc2)C1	0
CC1=C(C(=O)OC2CCCC2)C(c2ccccc2)C2=C(CC(c3ccccc3)CC2=O)N1 (stereo not drawn)	3.1
CN1CCN(C(c2cccs2)N2CCN(C)CC2)CC1	4.62
COc1ccc(C(Nc2cc(C)ccn2)c2ccc3cccnc3c2O)cc1OC (stereo not drawn)	11
Cc1ccc(Sc2cc(N3CCOCC3)c(C)cc2[N+](=O)[O-])cc1	0

From PubChem
